A selection: hits, their analogues and other compounds. The true share with any hit is near 3%.
C8 TRAIL sens: sensitizes caspase-8 expressing cells to TRAIL | NB7+C8 cells + TRAIL, ATPlite viability luminescence | inhibition (viability loss, TRAIL sensitization), % at 10 µM | actives 1% (n = 360,000) | AID 624354;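 active = compounds causing at least 50% loss of cell viability in the single-dose screen, relative to plate controls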
SENP8 block-1: inhibitors of human SENP8 protease | inhibition, % at 20 µM | AID 602440 | recombinant SENP8, Nedd8 substrate fluorescence | Q96LD8 | actives 0.64% (n = 360,000); in the data active = inhibition mostly above about 40%, no sharp cut-off; inactive = mostly below about 27%
Target sequence (Q96LD8 whole entry, looked up): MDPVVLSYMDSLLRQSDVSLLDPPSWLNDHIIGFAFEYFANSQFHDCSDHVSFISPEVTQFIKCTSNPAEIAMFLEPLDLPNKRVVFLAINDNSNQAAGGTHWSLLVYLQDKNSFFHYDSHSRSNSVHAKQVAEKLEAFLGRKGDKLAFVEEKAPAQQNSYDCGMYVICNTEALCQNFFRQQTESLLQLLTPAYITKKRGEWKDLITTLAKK
SENP6 block: SENP6 protease inhibition. inhibition, % at 10 µM. Recombinant SENP6 catalytic domain, aminoluciferin luminescence. Q9GZR1. actives 1.8% (n = 330,000). AID 2599;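 active = inhibition above about 50% at the single tested dose, limit read from the data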
SENP8 block-2: blocks the human protease SENP8; purified SENP8, Z-RLRGG-aminoluciferin cleavage, luminescence; inhibition, % at 10 µM; actives 1.2% (n = 330,000); in the data active = inhibition above about 50%
SENP7 block: blocks the human protease SENP7; Q9BQF6; recombinant SENP7, Z-RLRGG-aminoluciferin luminescence, 40 min; inhibition, % at 5 µM; actives 1.5% (n = 330,000);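 active = inhibition above about 50% at the single test dose, limit read from the data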
Target sequence (Q9BQF6 706-1050 limits assumed): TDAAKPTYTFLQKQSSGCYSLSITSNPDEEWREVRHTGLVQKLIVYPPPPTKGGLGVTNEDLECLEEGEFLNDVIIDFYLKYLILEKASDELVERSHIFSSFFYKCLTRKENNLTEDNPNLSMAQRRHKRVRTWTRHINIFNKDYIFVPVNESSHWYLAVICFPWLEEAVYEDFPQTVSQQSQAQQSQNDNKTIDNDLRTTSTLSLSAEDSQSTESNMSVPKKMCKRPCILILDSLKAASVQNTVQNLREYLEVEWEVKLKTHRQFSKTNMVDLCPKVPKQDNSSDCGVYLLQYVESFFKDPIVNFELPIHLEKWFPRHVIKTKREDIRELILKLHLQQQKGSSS
PPC-1+TRAIL kill: compounds killing PPC-1 cancer cells with TRAIL present (potentiator screen, no TRAIL-free arm) | AID 1443 | PPC-1 cells + TRAIL, ATPLite viability luminescence | cell killing (% activity), % at 4 µM or 5 µM | actives 0.41% (n = 220,000);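 active = cell killing above 50% in the first pass at 4 µM, then a duplicate retest at 5 µM averaging 50% or more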
SENP8 confirm: confirmation of human SENP8 protease inhibitors; Recombinant SENP8, Z-RLRGG-aminoluciferin luminescence, 60 min; shares compounds with SENP7 block; inhibition, % at 12.5 µM; actives 40% (n = 6,200);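 active = mean inhibition across replicates above about 50%, limit read from the data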
SENP6 conf: human SENP6 inhibition, confirmed; shares compounds with SENP7 block; recombinant SENP6, Z-RLRGG-aminoluciferin luminescence; inhibition, % at 12.5 µM; actives 58% (n = 6,200)
SENP7 conf: confirmation of human SENP7 protease inhibitors | shares compounds with SENP7 block | recombinant SENP7, Z-RLRGG-aminoluciferin luminescence, 40 min | inhibition, % at 12.5 µM | actives 69% (n = 6,200) | AID 488917
Casp3 select: inhibits human caspase-3 in SENP selectivity test; inhibition, % at 12.5 µM; purified caspase-3, Z-DEVD-aminoluciferin luminescence, 60 min; shares compounds with SENP7 block; actives 60% (n = 6,200);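 active = mean inhibition above about 50%, limit read from the data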
SENP luc ctr: interferes with luciferase luminescence in SENP counter-screen | shares compounds with SENP7 block | Pre-incubated SENP8/Z-RLRGG-aminoluciferin, luciferase luminescence interference | inhibition, % at 12.5 µM | actives 39% (n = 6,200);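 active = mean inhibition above about 50% when retested at one dose, limit read from the data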
Large screens that a line does not name were inactive (follow-up assays come after a bar, where shown).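 The calls were made as follows, unless noted: active = mean inhibition above about 50% in the one-dose retest (limit read from the data); inactive = the rest.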

Cc1cc(NC(=O)c2ccc3sc([C@@H]4O[C@H](CO)[C@H](O)[C@H](O)[C@H]4O)nc3c2)n(C)n1	none (no result: SENP6 block, SENP8 block-2, SENP7 block, PPC-1+TRAIL kill)
N#C/C(=C/c1ccc(Br)o1)C(N)=O	none
Cc1cccc(C(=O)Nc2ccc(S(=O)(=O)N3CCOCC3)cc2C)c1	none (no result: PPC-1+TRAIL kill)
CCN(CC)C(=S)SCc1csc(CC(=O)Nc2ccccc2C)n1	none (no result: PPC-1+TRAIL kill)
Nc1nccnc1C(=O)OCC(=O)c1ccc[nH]1	none (no result: PPC-1+TRAIL kill)
Cn1c(/C(C#N)=C/c2ccc(O)cc2)nc2ccccc21	SENP6 block 53 | SENP8 confirm 50 | SENP6 conf inactive | SENP7 conf 65 | SENP luc ctr inactive
Cc1ccc2nc(NC(=O)c3ccc(Br)o3)sc2c1	SENP6 block 73, SENP8 block-2 60, SENP7 block 87 (no result: PPC-1+TRAIL kill) | SENP8 confirm inactive | SENP6 conf inactive | SENP7 conf inactive | Casp3 select inactive | SENP luc ctr inactive
Cc1ccc(Cl)cc1Nc1nc(-c2sc(NC(=O)c3ccco3)nc2C)cs1	none
CCNS(=O)(=O)c1ccc(CCC(=O)NCc2ccncc2)cc1	none (no result: PPC-1+TRAIL kill)
O=C(/C=C/Nc1ccccc1F)c1cccs1	C8 TRAIL sens 87, SENP6 block 96, SENP8 block-2 96, SENP7 block 100, PPC-1+TRAIL kill 50 | SENP8 confirm 97 | SENP6 conf 100 | SENP7 conf 103 | Casp3 select 98 | SENP luc ctr 97
Cc1cccn2c(=O)c3cc(C(=O)NCc4ccco4)c(=N)n(CCc4ccccc4)c3nc12	none
O=[N+]([O-])c1cccnc1NCCNc1ncc(C(F)(F)F)cc1Cl	SENP6 block 67, SENP7 block 58 | SENP8 confirm 60 | SENP6 conf 56 | SENP7 conf 83 | Casp3 select inactive | SENP luc ctr inactive
COc1ccc(CCC(=O)N2c3ccccc3N=C(c3ccc4c(c3)OCO4)C2C(=O)NCc2ccccc2)cc1 (centres undefined)	none (no result: SENP6 block, SENP8 block-2, SENP7 block, PPC-1+TRAIL kill)
Cc1csc(NC(=O)c2cc3ccccc3o2)n1	C8 TRAIL sens 65, SENP6 block 85, SENP8 block-2 79, SENP7 block 90 (no result: PPC-1+TRAIL kill) | SENP8 confirm 86 | SENP6 conf 82 | SENP7 conf 97 | Casp3 select 90 | SENP luc ctr 86
Cc1ccc(/C=N/N=C/c2ccc(C)s2)s1	SENP6 block 77, SENP7 block 63 | SENP8 confirm inactive | SENP6 conf 60 | SENP7 conf 82 | Casp3 select inactive | SENP luc ctr inactive
O=C(O)/C=C/c1ccc2ccccc2n1	none
Cc1ccc(C(=O)OCC(=O)c2ccc(Cl)s2)s1	SENP6 block 54 | SENP8 confirm 52 | SENP6 conf inactive | SENP7 conf 80 | Casp3 select inactive | SENP luc ctr inactive
O=C(COc1ccccc1)Nc1nccs1	SENP6 block 75, SENP8 block-2 61 | SENP8 confirm inactive | SENP6 conf 61 | SENP7 conf 90 | Casp3 select 90 | SENP luc ctr 74
COc1ccc(-c2ccc(SCc3ccccn3)nn2)cc1OC	none
CCc1ccc(NC(=O)c2cnn(-c3ccccc3)c2C2CCNCC2)cc1	none
CN(C(=O)COC(=O)CNC(=O)c1cccs1)c1c(N)n(Cc2ccccc2)c(=O)[nH]c1=O	none (no result: PPC-1+TRAIL kill)
CCN1/C(=C/c2ccc3ccccc3[n+]2CCCS(=O)(=O)[O-])C=Cc2cc(C)ccc21	none (no result: SENP6 block, SENP8 block-2, SENP7 block, PPC-1+TRAIL kill)
O=C(O)c1cccc(COc2ccc3c(c2)CCC3)c1	C8 TRAIL sens 62.7, SENP6 block 97.0, SENP8 block-2 97.2, SENP7 block 98.9 | SENP8 confirm inactive | SENP6 conf 100.9 | SENP7 conf 103.6 | Casp3 select 98.9 | SENP luc ctr 99.6
COc1ccc(-c2oc3cccnc3c2-c2ccc(OC)nc2)cc1	none (no result: PPC-1+TRAIL kill)
O=C(c1ccc(S(=O)(=O)N2CCCC2)cc1)N(c1ccccc1)C1C=CS(=O)(=O)C1 (centres undefined)	SENP6 block 63 (no result: PPC-1+TRAIL kill) | SENP8 confirm inactive | SENP6 conf inactive | SENP7 conf inactive | Casp3 select inactive | SENP luc ctr inactive
O=C(COC(=O)c1cccnc1Cl)c1ccc(Cl)s1	SENP6 block 56, SENP7 block 76 (no result: PPC-1+TRAIL kill) | SENP8 confirm 67 | SENP6 conf 63 | SENP7 conf 88 | Casp3 select 80 | SENP luc ctr 76
c1ccc(-c2noc(-c3cccnc3)n2)nc1	SENP7 block 57.2 | SENP8 confirm 50.8 | SENP6 conf inactive | SENP7 conf 78.2 | Casp3 select 85.4 | SENP luc ctr 57.8
COc1ccc(OC(=O)c2ccc3nsnc3c2)cc1	SENP7 block 59 | SENP8 confirm inactive | SENP6 conf inactive | SENP7 conf inactive | Casp3 select inactive | SENP luc ctr inactive
Nc1ccc2nc(-c3ccccc3)[nH]c2c1	SENP6 block 70 | SENP8 confirm 61 | SENP6 conf 65 | SENP7 conf 89 | Casp3 select 90 | SENP luc ctr 76
COc1cc2c(cc1OC)-c1cc3ccc4c(c3c[n+]1CC2)OCO4	SENP6 block 50 | SENP8 confirm inactive | SENP6 conf inactive | SENP7 conf inactive | Casp3 select inactive | SENP luc ctr inactive
O=C(/C=C\Nc1cccc(F)c1)c1cccs1	SENP6 block 94, SENP8 block-2 89, SENP7 block 92 | SENP8 confirm 96 | SENP6 conf 97 | SENP7 conf 102 | Casp3 select 93 | SENP luc ctr 95
O=c1c2c([nH]c3ccccc13)CCCCCC2	none
O=C(O)/C=C/C(=O)Nc1ccc2c(c1)C(=O)c1ccccc1C2=O	SENP6 block 78, SENP7 block 53 | SENP8 confirm 73 | SENP6 conf 67 | SENP7 conf 85 | Casp3 select inactive | SENP luc ctr 79
O=C(OCc1cc(=O)n2ccsc2n1)c1ccc(O)cc1O	SENP6 block 63.6 (no result: PPC-1+TRAIL kill) | SENP8 confirm 55.1 | SENP6 conf inactive | SENP7 conf 79.4 | Casp3 select 76.0 | SENP luc ctr 61.3
COc1cccc(N=Cc2ccc(O)cc2O)c1	none
